High-throughput results (PubChem)
FLuc modulator: counter-screen for miR-21 project: firefly luciferase inhibitors or activators; AID 588342; Potency, µM (titrated, usually from 57.5 µM), for the others: at the highest dose activity change, negative = inhibition, usual class: inhibitors; purified FLuc, Km substrates, luminescence inhibition; 360,000 compounds, 6.9% hits; P08659;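 also: plate controls were vehicle for no effect and reference inhibitor for full effect; nearly all actives have a fitted effect of over 55% in size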
Target sequence (P08659 whole entry, looked up): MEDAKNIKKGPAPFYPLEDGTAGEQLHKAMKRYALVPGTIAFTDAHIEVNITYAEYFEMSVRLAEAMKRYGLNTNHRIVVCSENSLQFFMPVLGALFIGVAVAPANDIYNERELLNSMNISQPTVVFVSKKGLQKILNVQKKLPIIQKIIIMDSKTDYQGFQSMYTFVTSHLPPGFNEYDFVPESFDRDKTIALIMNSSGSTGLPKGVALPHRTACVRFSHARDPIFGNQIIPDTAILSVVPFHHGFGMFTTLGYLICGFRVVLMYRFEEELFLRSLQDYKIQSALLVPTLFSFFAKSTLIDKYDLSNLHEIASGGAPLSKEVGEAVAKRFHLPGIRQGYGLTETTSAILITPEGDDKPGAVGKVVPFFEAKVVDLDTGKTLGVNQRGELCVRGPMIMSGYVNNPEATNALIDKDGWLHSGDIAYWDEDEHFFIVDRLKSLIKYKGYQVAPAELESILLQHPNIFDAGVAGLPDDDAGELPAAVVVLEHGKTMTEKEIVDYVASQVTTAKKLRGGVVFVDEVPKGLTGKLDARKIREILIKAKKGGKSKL
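Purified P. pyralis luciferase, 10 nM final, with Km-level 10 uM D-luciferin and 10 uM ATP in 50 mM Tris acetate pH 7.5, 10 mM Mg acetate, 0.01% Tween-20, 0.05% BSA; 6-point qHTS titration about 60 µM downward; luminescence read.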
Rab9 prom act: activates the Rab9 promoter; Huh7 Rab9 promoter-luciferase reporter, luminescence, 24 h; Potency, µM (highest dose often 9.22 µM), without a hit: at the top dose activation, negative = inhibition, usual class: activators; 320,000 compounds, 2.8% hits; AID 485297; also: % of control where 0% means no effect; nearly all actives have a fitted effect of over 60% in size
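Using Huh7 cells stably transfected with Rab9 promoter–luciferase, compounds were incubated 24 h at 37 °C, 5% CO2; luciferase luminescence was read 10 min after reagent addition.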
NPC1 prom act: activates the NPC1 promoter. 320,000 compounds, 2.4% hits. Potency, µM (titrated, usually from 9.22 µM), for the others: at the highest dose activation, hits mostly activators. Huh7 NPC1 promoter luciferase reporter, 24 h; also: % of control where 0% means no effect; nearly all actives have a fitted effect of over 60% in size
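Compounds in DMSO were transferred onto Huh7 NPC1-luciferase reporter cells pre-incubated 2 h; after 24 h at 37 °C, Amplite reagent was dispensed and luminescence recorded 10 min later.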
ELG1 genotox: induces genotoxicity in HEK293T cells with luciferase-tagged ELG1. Potency, µM (series often up to 46 µM), without a hit: at the top dose activity change, positive = activation, actives largely listed as activators. HEK293T ELG1-luciferase reporter, luminescence, 16 h. 330,000 compounds, 1.3% hits; also: % of control where 0% means no effect; nearly all actives have a fitted effect of over 60% in size
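16 hr compound incubation (37 °C, 5% CO2) of HEK293T cells carrying luciferase-tagged ELG1; luciferase then measured by ONE-Glo luminescence after 30 min at RT.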
SMN2 splice enh: increases expression of the SMN2 splice variant; HEK293 SMN2-luciferase splicing reporter, luminescence, 30-36 h; Potency, µM (series often up to 46.1 µM), for the others: at the top dose activity change, positive = activation, most hits filed as activators; 210,000 compounds, 2.8% hits; AID 1458; also: % of control where 0% means no effect; nearly all actives have a fitted effect of over 55% in size
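HEK293 cells carry an SMN2 minigene-luciferase reporter in which exon 7 inclusion puts luciferase in frame. Cells were seeded at 2000 cells/well, attached for 10-12 hours, then exposed to compounds for 30-36 hours at 37C before ONE-Glo luminescence.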
* = called active by the depositor; [ ] = another dose, or the depositor's remark. The list is not random: actives were taken first. Their share in the collection is about 7.5%. Calls follow the shape of the dose curve; as a rule, active = well fitted curve in the direction sought with a large enough effect; inconclusive = small, poorly fitted or top-dose-only effect, or another doubt; inactive = no such curve, though single readings can be large; an effect the other way counts as inactive or inconclusive. Potency is read from the fitted curve at half-maximal effect.

CSc1cccc(NC(=O)Nc2ccccc2C(N)=O)c1 was read as FLuc modulator 10.7µM*, Rab9 prom act 3.1%, NPC1 prom act -4.5% and ELG1 genotox 2.2%.
Screening NNC(=O)c1cc(-c2ccc(O)cc2)nc2ccc(Br)cc12 returned FLuc modulator inconclusive, Rab9 prom act -2.9%, NPC1 prom act 1.8% and ELG1 genotox 6.9%.
`Cc1cccnc1NC(=O)c1ccc2c(c1)NC(=O)C(C)S2` (centres undefined) gave FLuc modulator 16.9µM*, Rab9 prom act 1.6%, NPC1 prom act 8.9% and ELG1 genotox inconclusive.
For CCOc1ccc(N(Cc2ccc(C(=O)O)cc2)S(=O)(=O)c2ccc(C)cc2)cc1 the results were FLuc modulator 1.9%, Rab9 prom act 9.9%, NPC1 prom act -2.8% and ELG1 genotox inconclusive.
For C[C@@H](N)C1CCC(C(=O)Nc2ccncc2)CC1 (some centres undefined) the results were Rab9 prom act 4.2%[46.1 µM], NPC1 prom act 11.0%[46.1 µM] and SMN2 splice enh 14.5%.
For COc1ccc(-c2cn(-c3ccc(C)cc3)c(S(=O)(=O)CC(=O)Nc3ccc(F)cc3)n2)cc1 the results were FLuc modulator inconclusive and SMN2 splice enh 28.2%.
O=C(NCCN1CCOCC1)/C(=C\c1ccc(F)cc1)NC(=O)c1ccccc1 was read as FLuc modulator -0.2%, Rab9 prom act -7.4%, NPC1 prom act -4.7% and ELG1 genotox 0.0%.
CC(C)(C)NC(=O)c1ccccc1-c1nc2ccccc2s1 was read as FLuc modulator -4.2%, Rab9 prom act -4.7%, NPC1 prom act -2.7% and ELG1 genotox -2.8%.
For O=C(NCCC1=CCCCC1)c1cnsn1 the results were FLuc modulator inconclusive, Rab9 prom act inconclusive, NPC1 prom act 26.8%, ELG1 genotox 16.4µM* and SMN2 splice enh 26.0%.
`CCOC(=O)c1sc(N)c(C(=O)OCC)c1C` gave FLuc modulator 21.3µM*, Rab9 prom act inconclusive, NPC1 prom act inconclusive and ELG1 genotox inconclusive.
For CCOc1ccc(C(=O)NCc2cccs2)cc1 the results were FLuc modulator -2.5%, Rab9 prom act inconclusive, NPC1 prom act 16.3%, ELG1 genotox 2.7% and SMN2 splice enh 14.5%.
For CCC(NC(=O)c1cc(COc2ccc(Cl)cc2OC)on1)c1ccncc1 (centres undefined) the results were FLuc modulator 4.78µM*, Rab9 prom act 3.98µM*, NPC1 prom act 3.55µM* and ELG1 genotox inconclusive.
For O=C(CN1C(=O)S/C(=C\C=C\c2ccccc2)C1=O)Nc1cccc(O)c1 the results were FLuc modulator 12µM*, Rab9 prom act inconclusive, NPC1 prom act 21.4%, ELG1 genotox inconclusive and SMN2 splice enh 71.4%.
For O=C(Nc1ccc(Oc2ccsc2C(=O)O)cc1)c1ccccc1F the results were FLuc modulator 16.9µM*, Rab9 prom act -0.8%, NPC1 prom act 17.6% and ELG1 genotox 6.1%.
For Cn1nccc1C(=O)Nc1ccc2c(c1)OCCO2 the results were FLuc modulator 12µM*, Rab9 prom act 1.58µM*, NPC1 prom act 3.16µM* and ELG1 genotox inconclusive.
`O=C(O)c1ccnc(SCC(=O)c2ccccc2)c1` gave FLuc modulator inconclusive, Rab9 prom act -1.3%, NPC1 prom act -0.7%, ELG1 genotox -0.7% and SMN2 splice enh 9.4%.
COC(=O)c1ccc(-c2nc3cc(Cl)c(N)cc3s2)cc1 was read as FLuc modulator 0.0757µM*, Rab9 prom act 0.891µM*, NPC1 prom act 0.708µM*, ELG1 genotox inconclusive and SMN2 splice enh 1.41µM*.
COc1ccc(/C=C/C(=O)NC(=S)Nc2cc([N+](=O)[O-])ccc2O)cc1OC was read as FLuc modulator 7.57µM*, Rab9 prom act 0.7%, NPC1 prom act -0.6%, ELG1 genotox 1.6% and SMN2 splice enh 2.7%.
Cc1cccc(-c2cc3nc4c(c(N5CCOCC5)n3n2)CCCC4)c1 was read as FLuc modulator 2.39µM*, Rab9 prom act inconclusive, NPC1 prom act inconclusive, ELG1 genotox inconclusive and SMN2 splice enh -19.3%.
`COC(=O)c1cc(C(=O)OCC(=O)NC2CCCC2)cc([N+](=O)[O-])c1` gave FLuc modulator -1.2%, Rab9 prom act 0.2%, NPC1 prom act 0.4% and ELG1 genotox -0.1%.
Screening Nc1nnc(CC(=O)N/N=C/c2cccc([N+](=O)[O-])c2)s1 returned FLuc modulator 2.5%, Rab9 prom act 6.1%, NPC1 prom act 5.1%, ELG1 genotox 1.1% and SMN2 splice enh -10.3%.
For Cc1cc(C(F)(F)F)n2ncc(-c3cccc(Br)c3)c2n1 the results were FLuc modulator 3.9%, Rab9 prom act 8.7%, NPC1 prom act 12.1%, ELG1 genotox -3.3% and SMN2 splice enh 8.2%.
Screening Cc1cc(/C=N/NC(=O)c2ccncc2)c(C)n1-c1ccccc1 returned FLuc modulator 1.9µM*, Rab9 prom act inconclusive, NPC1 prom act 22.7%, ELG1 genotox inconclusive and SMN2 splice enh inconclusive.
`CCN(CCn1cccn1)C(=O)CCc1nnc(C2(c3ccc(Cl)cc3)CCC2)o1` gave FLuc modulator 16.9µM*, Rab9 prom act inconclusive, NPC1 prom act 28.2% and ELG1 genotox 17.7%.
For CC(Oc1ccc(Br)cc1)C(=O)NCC(c1cccs1)N1CCOCC1 (centres undefined) the results were FLuc modulator 4.7%, Rab9 prom act -1.0%, NPC1 prom act 0.2% and ELG1 genotox 9.1%.
Screening O=[N+]([O-])c1cccc(-c2ccc(C(=S)N3CCN(c4ccccc4)CC3)o2)c1 returned FLuc modulator inconclusive, Rab9 prom act -0.9%, NPC1 prom act 7.7% and ELG1 genotox -7.8%.
`CC1CCN(S(=O)(=O)c2ccc3c(c2)N(CC(=O)NC(C)C)C(=O)CS3)CC1` gave FLuc modulator -6.8% and SMN2 splice enh -3.9%.
`Cc1cccc(CCNc2nc3ccc(C)cc3n3cnnc23)c1` gave FLuc modulator 16.9µM*, Rab9 prom act 13.8%[1.84 µM], NPC1 prom act inconclusive and ELG1 genotox inconclusive.
For O=C(N/N=C/c1c[nH]c2ccccc12)c1ccc([N+](=O)[O-])cc1Cl the results were FLuc modulator inconclusive, Rab9 prom act 0.0%, NPC1 prom act -7.4% and ELG1 genotox -0.8%.
For Cc1ccc(OCC(=O)Nc2cccc(S(=O)(=O)N3CCCCCC3)c2)cc1C the results were FLuc modulator inconclusive, Rab9 prom act -1.7%, NPC1 prom act -0.8% and ELG1 genotox inconclusive.
For CC(=O)c1c(C)[nH]c(C(=O)Nc2ccc(C)c(C)c2)c1C the results were FLuc modulator 10.7µM*, Rab9 prom act 1.41µM*, NPC1 prom act inconclusive and ELG1 genotox 10.3µM*.
CC(=O)c1ccc(NC(=O)CN2C(=O)CCc3ccccc32)cc1 was read as FLuc modulator 6.01µM*.
Screening O=S(=O)(Nc1cccc(S(=O)(=O)N2CCCCC2)c1)c1ccccc1F returned ELG1 genotox -4.9%.
Screening Cc1ccc(-c2noc(CSc3ccccc3)n2)cc1 returned FLuc modulator 2.13µM*, Rab9 prom act 1.78µM*, NPC1 prom act 1.78µM*, ELG1 genotox 7.31µM* and SMN2 splice enh inconclusive.
